Compound activity deposited in PubChem BioAssay by several laboratories.
A selection: hits, their analogues and other compounds. The true share with any hit is near 22%.
E-sel TNF inh: E-selectin induction blockers in HUVEC – imaging, immunofluorescence, high content, primary screen; HUVEC TNFa-induced E-selectin immunofluorescence; inhibition, % at 2 µM; actives 0.71% (n = 120,000);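 active = inhibition above the batch mean plus 3 SD, and confirmed as a hit on visual image review, cut at about 43% in these data; inconclusive = passes the inhibition cutoff but fails visual image review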;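 note: 0% = TNF-stimulated DMSO wells and 100% = unstimulated control wells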
CYP2C9 inhib: blockers of cytochrome P450 2C9 activity – biochemical, luminescence, ADME assay, primary screen; AID 777, 2007; CYP2C9 Supersomes, luciferin-H conversion; P11712; inhibition, % at 5 µM; actives 20% (n = 96,000);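 active = blocking of liver enzyme CYP2C9 beyond about 50% at 5 µM, limit read from the data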
Target sequence (P11712 whole entry, looked up): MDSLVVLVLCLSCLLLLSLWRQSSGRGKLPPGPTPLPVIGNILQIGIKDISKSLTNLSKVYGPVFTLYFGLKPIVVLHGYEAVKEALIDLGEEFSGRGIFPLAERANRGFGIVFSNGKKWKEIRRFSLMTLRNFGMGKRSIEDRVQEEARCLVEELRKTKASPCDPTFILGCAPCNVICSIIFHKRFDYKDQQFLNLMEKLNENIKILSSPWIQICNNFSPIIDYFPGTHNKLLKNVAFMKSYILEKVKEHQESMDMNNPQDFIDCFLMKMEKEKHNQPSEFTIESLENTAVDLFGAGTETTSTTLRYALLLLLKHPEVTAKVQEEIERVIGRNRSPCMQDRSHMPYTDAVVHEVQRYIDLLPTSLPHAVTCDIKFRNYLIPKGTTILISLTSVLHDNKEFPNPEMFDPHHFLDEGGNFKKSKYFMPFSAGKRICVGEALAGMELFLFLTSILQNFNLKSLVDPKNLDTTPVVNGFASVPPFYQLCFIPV
CYP2C19 act: human CYP2C19 activators, primary screen, biochemical, luminescence; activation factor at 5 µM; recombinant CYP2C19, luciferin-H EGE luminescence; stronger effect = higher value; 0 = fully inhibited enzyme, 1 = untreated enzyme; 96,000 tested, under 10 active; Cytochrome P450 2C19 (Homo sapiens), P33261;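 active = activation factor of at least 2 at 5 µM in the primary screen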;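 note: 0 = wells with 2.5 mM tranylcypromine and 1 = vehicle-only wells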
CYP2C9 activ: human CYP2C9 activators, primary screen, biochemical, luminescence; recombinant CYP2C9, luciferin-H conversion; stronger effect = higher value; factor 1 = untreated enzyme, 0 = blocked; actives 1.4% (n = 96,000); Cytochrome P450 2C9 (Homo sapiens), P11712; AID 1024, 2008; activation factor at 5 µM;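 active = activation factor of 2 or more for CYP2C9 at a 5 µM dose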;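 note: 0 = sulfaphenazole-blocked wells and 1 = vehicle-only wells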
F-actin modifier: modifiers of F-actin cytoskeleton organization, primary screen, imaging, HUVEC, phalloidin staining, high-content imaging. HUVEC TNFa F-actin phalloidin imaging. inhibition, % at 2 µM. actives 0.18% (n = 91,000). AID 836, 2007;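 active = inhibition above the batch mean plus 3 SD and confirmed as a hit by visual image inspection, cut at about 30% in these data, passing the limit was not always enough; inconclusive = above the inhibition threshold but rejected on visual inspection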
CYP2C19 inh: blockers of cytochrome P450 2C19 activity – biochemical, luminescence, ADME assay, primary screen; CYP2C19 Supersomes, luciferin-H EGE luminescence, 30 min; AID 778, 2007; actives 21% (n = 96,000); inhibition, % at 5 µM;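 active = CYP2C19 inhibition above a set limit at 5 µM in the primary screen, cut at about 50% in these data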;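 note: plate controls were negative control wells for no effect and 2.5 mM tranylcypromine positive control for full effect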
* marks the source's active call; other numbers are inactive results; ? = inconclusive; / = no result shown.

SMILES	E-sel TNF inh	CYP2C9 inhib	CYP2C19 act	CYP2C9 activ	F-actin modifier	CYP2C19 inh
O=C(CCc1nnc(C2CCCCC2)o1)N1CCCCC1CCn1cccn1 (stereo not drawn)	-22	/	/	/	/	/
CCn1c(-c2c[nH]c3ccccc23)n[nH]c1=S	-6	54*	0.5	0.5	-11	47
CCC(=O)Nc1ccc(N2CCC(C)CC2)cc1	-16	/	/	/	1	/
O=C(CN1CCC(NC(=O)Nc2ccccc2-c2ccccc2)CC1)NCc1ccco1	9	58*	0.5	0.4	/	46
Fc1ccc(N2CCN(c3nc(-c4ccco4)cc(C(F)(F)F)n3)CC2)cc1	-12	49	0.5	0.5	-10	54*
Cc1nn(-c2ccccc2)c2sc(C(=O)N3CCOCC3)cc12	-6	/	/	/	1	/
O=C(Nc1ccc(N2CCCCC2)c(Cl)c1)c1ccc2c(c1)OCCO2	-7	68*	0.7	0.3	15	30
CC1Cc2ccccc2N1C(=O)COC(=O)CNC(=O)c1ccc(Br)o1 (stereo not drawn)	-41	51*	0.3	0.5	-13	66*
Cc1ccccc1-c1nc(CS(=O)(=O)CC(=O)N(C)C2CCCCC2)c(C)o1	/	46	0.1	0.5	9	86*
COc1ccc(OCC(=O)N2CCN(S(=O)(=O)c3ccc(Cl)cc3)CC2)cc1	/	9	1	0.9	-14	-4
Cc1ccccc1-n1nc(C)c2cc(C(=O)N3CCN(S(=O)(=O)c4ccc(F)cc4)CC3)sc21	-4	75*	0.9	0.2	28	11
O=C(CCCCCn1c(=O)[nH]c2ccccc2c1=O)N1CCN(Cc2ccc3c(c2)OCO3)CC1	/	80*	0.4	0.2	/	65*
COc1ccc(/C=C2\CCc3ccccc3C2=O)cc1Cn1nc(C)c(Br)c1C	4	/	/	/	-4	/
COc1ccc(/C=N\NC(=O)CC(=O)Nc2cccc(Cl)c2)cc1OC	-2	/	/	/	/	/
CCOC(=O)Cn1c(=O)c2c(nc(Br)n2Cc2ccc(Cl)cc2)n(C)c1=O	/	56*	0.6	0.4	/	44
COc1ccc(C(=O)CSc2nnc(-c3ccc(S(=O)(=O)N4CCOCC4)cc3)o2)cc1	-19	8	0.9	0.9	3	6
COc1ccccc1C1/C(=C(\O)c2ccc3c(c2)OCCO3)C(=O)C(=O)N1CCCN(C)C (stereo not drawn)	/	-5	1	1.1	/	0
Cc1csc(NC(=O)CSc2nc3ccccc3c(=O)[nH]2)n1	-3	55*	0.9	0.4	-10	8
COc1ccc(NC(=O)CCCNS(=O)(=O)c2cccs2)cc1	-89	50	0.3	0.5	/	72*
O=S(=O)(c1ccccc1)c1nc(-c2ccccc2Cl)oc1NCCN1CCOCC1	1	77*	0.6	0.2	-2	36
NC/C(=N\O)c1ccc(Cl)cc1Cl	-9	52*	0.2	0.5	-11	80*
O=C(O)C1CCCCC1C(=O)Nc1cc(C(F)(F)F)ccc1Cl (stereo not drawn)	-18	/	/	/	/	/
CCOC(=O)c1cnn(-c2ccccc2)c1N	-15	3	0.9	1	4	10
Cc1cc(C)nc(N/N=C/c2ccccc2OCc2ccc(Cl)cc2)n1	-44	/	/	/	/	/
CCOC(=O)c1ccc(NC(=O)CN(c2ccc(C)cc2)S(=O)(=O)c2c(C)n[nH]c2C)cc1	/	76*	0.8	0.2	-13	19
SMILES	E-sel TNF inh	CYP2C9 inhib	CYP2C19 act	CYP2C9 activ	F-actin modifier	CYP2C19 inh
O=C(CCCCn1c(=O)[nH]c2ccsc2c1=O)NCc1ccc2c(c1)OCO2	/	60*	0.9	0.4	-19	11
COc1ccc(N(CC(=O)NC2CCCC2)C(=O)c2ccc(N3CCCCC3)nc2)cc1	-9	78*	0.9	0.2	1	11
Cn1c(NC(=O)c2ccccc2)c(-c2cccs2)c(=O)c2ccccc21	2	84*	1.1	0.2	9	-15
CC(C)(C)CNC(CO)C12CC3CC(CC(C3)C1)C2 (stereo not drawn)	-1	-10	1	1.1	-4	-5
COC(=O)CS(=O)(=O)c1ccsc1C(=O)Nc1ccc(F)c(F)c1	-3	/	/	/	/	/
C[C@H](NC(=O)c1ccccc1Cl)C(=O)OC(C(=O)Nc1cc(C(F)(F)F)ccc1Cl)c1ccccc1 (stereo partly drawn)	5	14	0.8	0.9	-19	20
CC(C)Cc1ccc(C(C)C(=O)OCC(=O)c2c[nH]c3ccccc23)cc1 (stereo not drawn)	-7	40	0.9	0.6	-9	12
Cc1cc(=O)[nH]c(SCC2(O)C3CC4CC(C3)CC2C4)n1 (stereo not drawn)	/	24	0.7	0.8	-19	34
Cn1c(=O)c2[nH]cnc2n(-c2ccccc2)c1=O	-8	-22	1.2	1.2	6	-22
CCCCNC(=O)c1ccc2c(c1)ncn2C1CCCC1	/	19	1	0.8	7	-1
CC(C)Cc1nnc(NC(=O)CSc2ccccn2)s1	-22	31	0.4	0.7	4	56*
Cc1nn(-c2ccccc2)c2sc(C(=O)OC3CCOC3=O)cc12 (stereo not drawn)	-38	68*	0.7	0.3	18	31
COCCN1C(=O)c2ccccc2C(C(=O)NCCCN2CCCC2)C1c1c[nH]c2ccccc12 (stereo not drawn)	-57	/	/	/	/	/
Cc1ccc(Nc2c(-c3cccnc3)nc3ccc(Br)cn23)cc1	-23	/	/	/	/	/
O=C(CSc1nnnn1-c1ccccc1)Nc1ccc(N2CCOCC2)c(Cl)c1	-9	-3	1	1	4	1
Clc1ccc(/C=N/Nc2nc(Cl)nc3ccccc23)cc1	-37	21	0.9	0.8	16	13
COC(=O)c1ccccc1NC(=O)CN1CCC(n2nnc3cc(F)ccc32)CC1	-7	20	0.6	0.8	6	35
O=C(CCNS(=O)(=O)c1ccc(Br)s1)N1CCCCC1	6	-66	0.3	1.7	-12	68*
COc1ccc(N2CCN(c3oc(COc4ccc(Cl)cc4)nc3C#N)CC2)cc1	/	50*	0.6	0.5	-13	35
O=C(NNC(=O)C1CCN(Cc2ccccc2)CC1)c1cccc(Cl)c1	-5	17	0.9	0.8	0	11
CCn1nc(C)c(/C=C/C(=O)Nc2ccc(C)cc2C)c1C	-17	/	/	/	/	/
CCOC(=O)C1CCN(Cc2ccc(C(=O)OC)cc2)CC1	-3	7	0.9	0.9	-21	7
COc1cc(C2N(c3cccc(Cl)c3)C(=O)C3CCCN32)cc(OC)c1OC (stereo not drawn)	7	17	0.6	0.8	-14	43
CCOC(=O)C1CCN(C(c2cccnc2)c2c(NC(=O)c3ccco3)sc(C)c2C)CC1 (stereo not drawn)	/	82*	0.4	0.2	-32	60*
N#CCSc1nnc(Cc2cccc3ccccc23)n1C1CCCCC1	0	45	0.4	0.6	45	57*
O=C(Nc1ccc(Br)cn1)c1ccc2nccnc2c1	33	/	/	/	-24	/
CCOc1cc(CNCCO)cc(Br)c1OCc1ccc(Cl)cc1Cl	26	-7	0.6	1.1	-45	38
